Data on 8 molecules can be found in PubChem BioAssay (Tox21).

Test [1] in a line: Nuclear factor erythroid 2-related factor 2/antioxidant responsive element (Nrf2/ARE) small molecule agonists: qHTS cell viability counter screen in human keratinocytes (AID 1919968; active = well fitted curve in the direction sought with a large enough effect in the repeat runs; an effect the other way counts as inactive or inconclusive; note: nearly all actives have a fitted effect of over 55% in size; note: potency is the fitted concentration of half-maximal effect). The method in brief: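 Fluorescence read-out from CellTiter-Fluor after 1 h at 37 C. Wells held HaCaT-derived ARE-luciferase reporter cells (1,500/well) treated 23 h with DMSO-dissolved compounds. Run in the same wells as the luciferase agonist read.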
On the technique in general: Quantitative high-throughput screening tests each substance at several concentrations.

The nature of test [2]: Nuclear factor erythroid 2-related factor 2/antioxidant responsive element (Nrf2/ARE) small molecule agonists: luciferase reporter gene qHTS assay in human keratinocytes (AID 1919969). Note: nearly all actives have a fitted effect of over 35% in size. Note: potency is the fitted concentration of half-maximal effect.
Test [3] deals with Gonadotropin-releasing hormone receptor (Homo sapiens) (UniProt P30968). As to the kind of experiment: Human gonadotropin-releasing hormone receptor (GnRHR) small molecule agonists, calcium flux assay in GnRHR-HEK293 cells (AID 1920063). Note: nearly all actives have a fitted effect of over 35% in size. The method in brief: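 Calcium-dye fluorescence, Ex/Em=480/540, recorded every 1 sec over 3 min after compound addition to GnRHR-HEK293 cells. Cells had been seeded 18 hours earlier and dye-loaded for 1 hour at 37 C. Fifteen concentrations, triplicates.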
(Calcium assays in cells follow changes in intracellular calcium, usually with a dye or a luminescent sensor.)

Test [4] has as its target KiSS-1 receptor (Homo sapiens) (UniProt Q969F8). As to the kind of experiment: Human kisspeptin (KISS1R) small molecule agonists, calcium flux assay in KISS1R-HEK293 cells (AID 1920064; active = well fitted curve in the direction sought with a large enough effect in the repeat runs; an effect the other way counts as inactive or inconclusive). The method in brief:
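Calcium flux read-out: kinetic fluorescence at Ex/Em=480/540, 1 s intervals over 3 min, after pin-tool compound addition to dye-loaded KISS1R-HEK293 cells. Fifteen concentrations, triplicates.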

A short description of test [5]: G protein-coupled receptor (GPCR) small molecule agonists, calcium flux assay: HEK293 wild type cell line counter screen (AID 1920065). The method in brief:
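Agonist mode; 18 h seeding at 37 C, 1 h dye load at 37 C; compounds pinned from DMSO, ATP as positive control; kinetic fluorescence 480/540 nm, 3 min, 1 s reads; 15 concentrations, triplicate.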

A short description of test [6]: p53 small molecule agonists, cell-based qHTS assay with human liver microsomes (AID 1963577). The method in brief: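 In this qHTS, p53 response-element beta-lactamase cells receive test compound together with a microsome/NADPH activating system (0.5 mg/mL final each) and are incubated 16 h at 37 C before LiveBLAzer fluorescence detection.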
Test [7] is described as follows: p53 small molecule agonists, cell-based qHTS assay with rat liver microsomes (AID 1963578). The method, boiled down:
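Agonist mode in p53RE-bla reporter cells, with compounds co-incubated 16 h at 37 C alongside 0.5 mg/mL rat liver microsomes and 0.5 mg/mL NADPH (final), followed by a 2 h LiveBLAzer detection step.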

A short description of test [8]: p53 small molecule agonists, cell-based qHTS assay with human liver microsomes: qHTS cell viability counter screen (AID 1963579). Note: nearly all actives have a fitted effect of over 45% in size. The method in brief:
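Metabolically activated exposure: compounds, human liver microsomes and NADPH (0.5 mg/mL final apiece) were added to p53RE-bla cells seeded 5 h earlier, left 16 h at 37 C, and then assessed for viability by CellTiter-Glo luminescence.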

Test [9] can be described thus: p53 small molecule agonists, cell-based qHTS assay with rat liver microsomes: qHTS cell viability counter screen (AID 1963580). Note: nearly all actives have a fitted effect of over 45% in size. The method, boiled down:
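Cytotoxicity counter screen: intracellular ATP measured by CellTiter-Glo luminescence in the same wells as the beta-lactamase reporter read, on HCT-116 p53RE-bla cells exposed 16 h at 37 C to compounds with rat liver microsomes and NADPH, each 0.5 mg/mL final.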

The nature of test [10]: p53 small molecule agonists, cell-based qHTS assay: qHTS cell viability counter screen (AID 1963581). Note: nearly all actives have a fitted effect of over 45% in size. The method, boiled down: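 Cytotoxicity read-out: ATP-based luminescence (CellTiter-Glo, 30 min RT) measured in the same wells as the p53 reporter assay, HCT-116 p53RE-bla cells, 16 h compound exposure at 37 C.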
Test [11] in a line: p53 small molecule agonists, cell-based qHTS assay (AID 1963582; active = well fitted activation curve with a large enough effect in the signal ratio in the repeat runs, not every such curve was filed as active; the % refers to the signal ratio; note: potency is the fitted concentration of half-maximal effect). The method in brief:
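Fluorescence intensity read-out of a beta-lactamase reporter under a p53 response element. Cells were exposed to DMSO-dissolved compounds for 16 h at 37 C, then developed with FRET substrate for 2 h at RT.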

Test [12] concerns the target 5-hydroxytryptamine receptor 2A (Homo sapiens) (UniProt P28223). As to the kind of experiment: 5-hydroxytryptamine receptor 2A (HTR2A) small molecule antagonists, cell-based qHTS assay (AID 1963586). Note: nearly all actives have a fitted effect of over 45% in size. The method, boiled down:
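CHO cells stably expressing human HTR2A were plated for 18 h at 37 C, then loaded with calcium dye for 1 h. Compounds were preincubated 5 min at room temperature before DOI (4 nM solution) was added. Kinetic fluorescence was read for 3 min.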

Test [13] has the same target. As to the kind of experiment: 5-hydroxytryptamine receptor 2A (HTR2A) small molecule agonists, cell-based qHTS assay (AID 1963587). Note: nearly all actives have a fitted effect of over 30% in size. The method in brief:
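CHO cells stably expressing human HTR2A, plated 18 h, loaded with calcium dye 1 h at 37 C. Agonist mode: compounds added and intracellular calcium fluorescence recorded kinetically for 2 min at 1 sec intervals.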

Test [14] concerns the target Muscarinic acetylcholine receptor M1 (Homo sapiens) (UniProt P11229). As to the kind of experiment: Cholinergic receptor muscarinic 1 (CHRM1) small molecule agonists, cell-based qHTS assay (AID 1963589). Note: nearly all actives have a fitted effect of over 35% in size. The method in brief:
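Calcium flux read-out: kinetic fluorescence at 1 sec intervals after pin-tool compound addition to dye-loaded CHRM1-CHO cells (human M1). Agonist mode; 15 concentrations tested in triplicate independent runs.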

Test [15] has as its target Beta-2 adrenergic receptor (Homo sapiens) (UniProt P07550). As to the kind of experiment: Adrenergic beta2 receptor (ADRB2) small molecule antagonists, cell-based qHTS assay (AID 1963592). Note: series mostly up to about 92 µM; nearly all actives have a fitted effect of over 50% in size. The method, boiled down: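 Assay format: CHO-ADRB2 cells, 18-20hr seeding at 37C/5% CO2, then compound plus 1nM isoproterenol agonist mix for 0.5hr RT. Homogeneous time-resolved fluorescence cAMP detection after 1hr, expressed as 665/615 nm ratio.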

The target of test [16] is D(2) dopamine receptor (Homo sapiens) (UniProt P14416). As to the kind of experiment: Dopamine D2 receptor (DRD2) small molecule agonists, cell-based qHTS assay (AID 1963594). Note: nearly all actives have a fitted effect of over 35% in size. The method in brief: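 HEK293 cells stably expressing human DRD2, pre-treated with PDE inhibitor Ro20-1724 (0.1 mM final) and compound 10 min at room temperature, then stimulated with NKH477 (200nM […]) for 30 min. cAMP read by HTRF (665/620 nm).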

Test [17] has the same target. As to the kind of experiment: Dopamine D2 receptor (DRD2) small molecule antagonists, cell-based qHTS assay (AID 1963595; active = well fitted inhibition curve with a large enough effect in the signal ratio in the repeat runs, with a control signal flat; the % refers to the signal ratio). The method, boiled down: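 Stable D2 receptor HEK293 line, 24 h after seeding. Compound preincubated 10 min, then quinpirole (12 nM) with forskolin analogue NKH477 (200 nM), 30 min, room temperature. Detection by time-resolved FRET of cAMP.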
Test [18] can be described thus: cAMP Responsive Elements (CRE) small molecule agonists, cell-based qHTS assay (AID 1963590). The method in brief:
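Beta-lactamase reporter readout: LiveBLAzer B/G FRET substrate, 2 h at room temperature, added after 3 h compound treatment of CRE-bla HEK 293T cells at 37 C/5% CO2.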

Test [19] is described as follows: cAMP Responsive Elements (CRE) small molecule antagonists, cell-based qHTS assay (AID 1963591; active = well fitted inhibition curve with a large enough effect in the signal ratio in the repeat runs, not every such curve was filed as active; the % refers to the signal ratio). The method, boiled down:
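HEK293T CRE-bla; 18 h preincubation; compound pin-transfer; NKH477 0.25 uM final, 3 h, 37 C; LiveBLAzer FRET substrate 2 h RT.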

Values without a mark were called inactive. Inconclusive results are not listed. Active and inactive are the calls of the source. Unless noted, calls come from the whole dose curve.

D(2) dopamine receptor (Homo sapiens), sequence (P14416 whole entry, looked up): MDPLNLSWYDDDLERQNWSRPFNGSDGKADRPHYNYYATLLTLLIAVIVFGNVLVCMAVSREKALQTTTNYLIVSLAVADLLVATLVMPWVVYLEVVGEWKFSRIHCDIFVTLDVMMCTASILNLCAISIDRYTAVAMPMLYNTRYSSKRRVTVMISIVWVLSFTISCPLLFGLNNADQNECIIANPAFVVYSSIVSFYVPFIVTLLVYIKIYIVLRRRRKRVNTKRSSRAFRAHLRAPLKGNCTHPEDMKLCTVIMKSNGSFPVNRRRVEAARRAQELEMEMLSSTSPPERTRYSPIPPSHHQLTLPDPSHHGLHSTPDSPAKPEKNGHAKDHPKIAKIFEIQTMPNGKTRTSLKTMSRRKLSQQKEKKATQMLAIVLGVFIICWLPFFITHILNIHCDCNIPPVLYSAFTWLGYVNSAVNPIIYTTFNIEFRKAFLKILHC
KiSS-1 receptor (Homo sapiens), sequence (Q969F8 whole entry, looked up): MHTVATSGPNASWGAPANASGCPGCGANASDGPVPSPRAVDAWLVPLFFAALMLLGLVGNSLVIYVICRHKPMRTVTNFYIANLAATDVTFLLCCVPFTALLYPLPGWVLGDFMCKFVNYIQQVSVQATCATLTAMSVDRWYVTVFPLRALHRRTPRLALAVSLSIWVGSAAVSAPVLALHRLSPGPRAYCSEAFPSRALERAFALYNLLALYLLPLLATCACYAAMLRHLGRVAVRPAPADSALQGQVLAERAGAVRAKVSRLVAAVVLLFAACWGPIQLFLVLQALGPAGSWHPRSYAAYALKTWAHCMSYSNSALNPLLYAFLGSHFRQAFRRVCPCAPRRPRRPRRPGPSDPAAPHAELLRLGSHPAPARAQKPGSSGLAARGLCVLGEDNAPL
Muscarinic acetylcholine receptor M1 (Homo sapiens), sequence (P11229 whole entry, looked up): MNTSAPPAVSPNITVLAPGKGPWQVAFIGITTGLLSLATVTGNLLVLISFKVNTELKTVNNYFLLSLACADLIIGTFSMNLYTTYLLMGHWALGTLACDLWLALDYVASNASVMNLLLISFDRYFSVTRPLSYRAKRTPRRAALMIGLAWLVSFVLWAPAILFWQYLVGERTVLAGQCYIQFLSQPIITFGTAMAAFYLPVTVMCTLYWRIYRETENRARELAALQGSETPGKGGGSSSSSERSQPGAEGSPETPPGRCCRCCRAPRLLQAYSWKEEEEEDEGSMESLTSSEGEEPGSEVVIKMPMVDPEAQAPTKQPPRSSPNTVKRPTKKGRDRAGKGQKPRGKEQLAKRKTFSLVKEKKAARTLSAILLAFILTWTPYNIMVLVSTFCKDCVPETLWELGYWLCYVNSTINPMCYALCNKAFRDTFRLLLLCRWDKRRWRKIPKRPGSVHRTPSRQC
Gonadotropin-releasing hormone receptor (Homo sapiens), sequence (P30968 whole entry, looked up): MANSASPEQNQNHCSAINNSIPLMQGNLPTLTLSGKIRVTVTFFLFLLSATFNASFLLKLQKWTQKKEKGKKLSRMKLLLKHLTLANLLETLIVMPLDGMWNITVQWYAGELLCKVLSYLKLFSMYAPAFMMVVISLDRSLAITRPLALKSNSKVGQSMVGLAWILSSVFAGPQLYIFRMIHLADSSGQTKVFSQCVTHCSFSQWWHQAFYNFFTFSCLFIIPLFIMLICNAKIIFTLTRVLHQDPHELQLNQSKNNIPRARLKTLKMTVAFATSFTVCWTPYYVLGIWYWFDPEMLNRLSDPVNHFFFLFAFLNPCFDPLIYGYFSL
5-hydroxytryptamine receptor 2A (Homo sapiens), sequence (P28223 whole entry, looked up): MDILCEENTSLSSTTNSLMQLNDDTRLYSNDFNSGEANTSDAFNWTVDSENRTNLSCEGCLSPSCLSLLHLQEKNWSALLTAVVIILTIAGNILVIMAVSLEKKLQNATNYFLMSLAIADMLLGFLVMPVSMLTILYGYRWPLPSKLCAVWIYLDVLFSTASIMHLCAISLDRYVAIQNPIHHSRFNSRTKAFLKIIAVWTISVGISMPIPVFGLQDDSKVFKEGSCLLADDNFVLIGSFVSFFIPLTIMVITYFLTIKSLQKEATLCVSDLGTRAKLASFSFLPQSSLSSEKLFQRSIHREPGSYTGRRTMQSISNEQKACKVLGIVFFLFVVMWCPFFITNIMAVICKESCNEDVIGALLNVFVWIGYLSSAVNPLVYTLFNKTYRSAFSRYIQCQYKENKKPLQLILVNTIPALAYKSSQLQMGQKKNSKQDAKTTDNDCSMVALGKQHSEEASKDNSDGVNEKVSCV
Beta-2 adrenergic receptor (Homo sapiens), sequence (P07550 whole entry, looked up): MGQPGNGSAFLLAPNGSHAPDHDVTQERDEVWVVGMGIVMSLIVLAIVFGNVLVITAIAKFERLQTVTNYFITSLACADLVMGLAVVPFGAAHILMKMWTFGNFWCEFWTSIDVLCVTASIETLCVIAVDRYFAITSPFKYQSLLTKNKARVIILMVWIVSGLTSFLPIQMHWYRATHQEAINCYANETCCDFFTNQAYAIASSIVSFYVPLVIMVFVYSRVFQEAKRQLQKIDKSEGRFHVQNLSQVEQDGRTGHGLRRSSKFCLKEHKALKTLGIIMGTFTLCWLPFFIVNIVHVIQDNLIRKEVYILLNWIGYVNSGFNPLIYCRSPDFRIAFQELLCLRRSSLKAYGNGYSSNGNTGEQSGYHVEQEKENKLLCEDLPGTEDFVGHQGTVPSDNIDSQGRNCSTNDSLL

In the case of `CNC(=O)c1ccccc1Sc1ccc2c(/C=C/c3ccccn3)n[nH]c2c1`, the Potency result in test [1], in test [3], in test [6], in test [7], in [8] and in test [9] was “inactive” throughout. For the same molecule, the Potency result in test [10], in test [12], in test [13], in test [14], in [15] and in test [16] was “inactive” in each case. Besides, the Potency entry in test [17] is “inactive”. Also, the Potency was 0.0841 µM (active) in test [2] and 1.41 µM (active) in [11]. Besides, the outcome in test [4] and in test [5] was inactive.
With `Cc1c(C(=O)NCCO)[n+](=O)c2ccccc2n1[O-]`, the Potency entry in test [1], in [2], in [3], in test [6], in test [7] and in test [8] was “inactive” each time. Further, the Potency entry in [9], in test [10], in test [11], in test [12], in test [13] and in test [14] was “inactive” in each case. The Potency entry in test [18], in test [19] and in test [16] was “inactive” each time. Besides, the result in test [4] and in test [5] was inactive.
As to `Cc1scc2c1N(C(=O)CN1CCN(C)CC1)c1ccccc1NC2=O`, the Potency entry in [1], in [2], in test [3], in test [6], in test [7] and in test [8] was “inactive” each time. Further, the Potency entry in [9], in test [10], in test [11], in [12], in test [13] and in test [14] was “inactive” each time. The Potency result in test [18], in test [19], in test [15], in test [16] and in test [17] was “inactive” each time. In addition, the result in [4] and in [5] was inactive.
Regarding `Cc1c(C)c2c(c(C)c1OC(=O)CCC(=O)OCCO)CC[C@@](C)(CCC[C@H](C)CCC[C@H](C)CCCC(C)C)O2`, the Potency in test [1] is 26.6 µM (active). The Potency result in [2], in test [3], in test [6], in test [7], in [8] and in test [9] was “inactive” each time. Moreover, the Potency result in test [10], in [11], in test [12], in test [13], in test [14] and in test [15] was “inactive” throughout. The Potency result in test [16] and in test [17] was “inactive” each time. For the same molecule, the result in [4] and in test [5] was inactive.
For `Nc1ccc(Cl)cc1[N+](=O)[O-]`, the Potency result in [1], in test [2], in [3], in test [6], in test [7] and in test [8] was “inactive” in each case. Further, the Potency entry in test [9], in test [10], in [11], in test [12], in [13] and in test [14] was “inactive” in each case. Further, the Potency result in [18], in [19], in test [15], in test [16] and in test [17] was “inactive” each time. The result in [4] and in test [5] was inactive.
`O=C1OC(=O)c2cc([N+](=O)[O-])ccc21`: the Potency entry in [1], in test [2], in test [3], in [6], in test [7] and in [8] was “inactive” throughout. In addition, the Potency result in test [9], in test [10], in test [11], in test [12], in [13] and in test [14] was “inactive” each time. Also, the Potency entry in test [18], in test [19], in test [16] and in [17] was “inactive” throughout. The result in test [4] and in test [5] was inactive.
As for `CCOC(=O)N1CCC(Nc2ccc(Cl)cc2N)CC1`, the Potency entry in test [1], in test [2], in [3], in test [6], in [7] and in test [8] was “inactive” each time. The Potency entry in test [9], in [10], in test [11], in test [12], in test [13] and in test [14] was “inactive” in each case. In addition, the Potency result in [15] and in test [17] was “inactive” throughout. Besides, the result in test [4] and in test [5] was inactive.
In the case of `CCN1CN(CC)CN(CC)C1`, the Potency entry in test [1], in test [2], in test [3], in [6], in test [7] and in test [8] was “inactive” in each case. Further, the Potency result in test [9], in test [10], in [11], in [12], in [13] and in test [18] was “inactive” in each case. The Potency result in test [15], in test [16] and in test [17] was “inactive” each time. In addition, the result in [4] and in test [5] was inactive.
